CYP2C19 inh – blockers of cytochrome P450 2C19 activity – biochemical, luminescence, ADME assay, primary screen; inhibition, % at 5 µM; CYP2C19 Supersomes, luciferin-H EGE luminescence, 30 min; hit rate 21% among 96,000; AID 778, 2007;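 active = CYP2C19 inhibition above a set limit at 5 µM in the primary screen, cut at about 50% in these data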
CYP2C19 act – human CYP2C19 activators, primary screen, biochemical, luminescence. Cytochrome P450 2C19 (Homo sapiens), P33261. recombinant CYP2C19, luciferin-H EGE luminescence; active compounds read high; 0 = fully inhibited enzyme, 1 = untreated enzyme. activation factor at 5 µM. 96,000 tested, under 10 active. AID 1025, 2008;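 active = activation factor of at least 2 at 5 µM in the primary screen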
CD11b adhes inh – inhibitors of CD11b/CD18 adhesion to fibrinogen, primary screen, K562 cells, luminescence; Integrin beta-2 (Homo sapiens) + Integrin alpha-M (Homo sapiens), P05107+P11215; ATPlite luminescence; Mn2+ added to activate the integrin; inhibition, % at 10 µM; hit rate 0.54% among 93,000; AID 1497, 2009;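 active = primary inhibition of 50% or more at 10 µM, then 40% or more on retest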
Target sequence (P05107 whole entry, looked up, other chains not shown): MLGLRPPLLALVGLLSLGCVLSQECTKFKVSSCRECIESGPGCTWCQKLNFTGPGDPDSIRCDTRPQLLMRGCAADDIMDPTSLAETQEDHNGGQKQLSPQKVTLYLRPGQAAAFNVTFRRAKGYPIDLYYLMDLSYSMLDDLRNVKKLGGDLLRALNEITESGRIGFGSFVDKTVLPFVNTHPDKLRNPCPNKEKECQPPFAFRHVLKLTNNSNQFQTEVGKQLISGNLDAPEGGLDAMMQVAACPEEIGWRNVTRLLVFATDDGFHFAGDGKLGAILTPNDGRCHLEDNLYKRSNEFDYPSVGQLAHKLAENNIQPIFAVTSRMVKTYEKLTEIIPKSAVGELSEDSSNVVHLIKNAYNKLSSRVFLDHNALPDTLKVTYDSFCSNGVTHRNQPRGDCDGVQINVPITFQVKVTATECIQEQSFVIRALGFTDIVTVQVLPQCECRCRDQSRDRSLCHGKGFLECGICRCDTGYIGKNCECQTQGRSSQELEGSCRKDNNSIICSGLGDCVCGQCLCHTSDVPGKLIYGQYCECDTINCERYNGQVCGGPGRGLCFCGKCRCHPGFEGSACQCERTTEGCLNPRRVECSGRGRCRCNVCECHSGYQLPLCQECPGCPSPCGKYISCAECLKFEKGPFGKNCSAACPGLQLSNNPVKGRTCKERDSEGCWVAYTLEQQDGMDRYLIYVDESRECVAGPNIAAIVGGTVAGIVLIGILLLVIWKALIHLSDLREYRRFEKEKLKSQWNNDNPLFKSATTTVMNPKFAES
Mac1 fbg enh – enhancers of CD11b/CD18 adhesion to fibrinogen, primary screen, K562 cells, luminescence; Integrin beta-2 (Homo sapiens) + Integrin alpha-M (Homo sapiens), P05107+P11215; ATPlite luminescence; activation, % at 10 µM; hit rate 0.07% among 93,000;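 active = 10 µM primary screen giving 50% or more activity, confirmed by 40% or more on retest at that dose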
CYP2C9 inh – blockers of cytochrome P450 2C9 activity – biochemical, luminescence, ADME assay, primary screen. hit rate 20% among 96,000. P11712. inhibition, % at 5 µM. CYP2C9 Supersomes, luciferin-H conversion. AID 777, 2007;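 active = blocking of liver enzyme CYP2C9 beyond about 50% at 5 µM, limit read from the data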
CYP2C9 activ – human CYP2C9 activators, primary screen, biochemical, luminescence; Cytochrome P450 2C9 (Homo sapiens), P11712; recombinant CYP2C9, luciferin-H conversion; active compounds read high; factor 1 = untreated enzyme, 0 = blocked; activation factor at 5 µM; hit rate 1.4% among 96,000; AID 1024, 2008;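 active = activation factor of 2 or more for CYP2C9 at a 5 µM dose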
Large screens that a line does not name were inactive. A selection: hits, their analogues and other compounds. The true share with any hit is near 28%.

O=C(NCC(=O)N(c1ccccc1F)C(C(=O)NCC1CCCO1)c1ccccc1)c1ccco1 (stereo not drawn)	none
CCCCN(NC(C)=O)c1nc(Cl)nc(NC(C)C)n1	none
Cc1noc(C)c1S(=O)(=O)N1CCC(C(=O)NC2CCCc3ccccc32)CC1 (stereo not drawn)	none
O=C(Cn1c(=O)n(CC2CCCO2)c(=O)c2ccccc21)c1ccc(Cl)c(Cl)c1 (stereo not drawn)	none
Cc1cc(/C=C(\C#N)C(=O)OCC(=O)NC(=O)NC(C)(C)C)c(C)n1CCC(C)C	CYP2C19 inh 92, CYP2C9 inh 98
CCn1c(SCC(=O)NCC(=O)Nc2ccc(F)cc2)nnc1-c1ccncc1	none
Cc1ccc(Cn2ccc(NC(=O)c3cc(-c4cccs4)on3)n2)cc1	none
CC1CN(S(=O)(=O)c2cccc(C(=O)NCc3ccc4c(c3)OCO4)c2)CC(C)O1 (stereo not drawn)	none
CCOc1ccc(C(=O)NCC(=O)OC2CCOC2=O)cc1OCC (stereo not drawn)	none
Clc1ccc(Cn2ncc3c(NCc4ccco4)ncnc32)c(Cl)c1	CYP2C9 activ 2.8
COc1cc2c(cc1OC)CN(Cc1cc(=O)oc3c(C)c(C)ccc13)CC2	none (no result: CYP2C19 inh, CYP2C19 act, CYP2C9 inh, CYP2C9 activ)
CCOc1ccccc1OCCCC(=O)NC1=NCCS1	none
CCC(C)C(=O)Nc1nnc(-c2cccs2)s1 (stereo not drawn)	none
CSc1ccc(CNCCCN(C)C)cc1	none (no result: CYP2C19 inh, CYP2C19 act, CYP2C9 inh, CYP2C9 activ)
Cc1cc(Br)cc2c(C(=O)Nc3c(C)n(C)n(-c4ccccc4)c3=O)cc(-c3cccs3)nc12	CYP2C9 inh 76
CC1CCN(C(=S)NCCc2ccccc2)CC1	CYP2C19 inh 73
CCOC(=O)C1C(=O)C(C(C)=O)C(=O)CC1CC(C)SCC (stereo not drawn)	none
Cc1ccc(C(=O)Nc2ccon2)cc1S(=O)(=O)N1CCCCCC1	CYP2C19 inh 88
Cc1ccc(C(C)NC(=O)c2c(C)noc2C)cc1C (stereo not drawn)	CYP2C19 inh 61
CN(C)c1ccc(C(=O)c2ccccc2)cc1	CYP2C19 inh 88
COc1ccc(OC)c(NC(=O)CSc2nc3ccccc3c3nc4ccccc4n23)c1	none (no result: CYP2C19 inh, CYP2C19 act, CYP2C9 inh, CYP2C9 activ)
COc1ccc(CNc2cc([N+](=O)[O-])ccc2OC)cc1	CYP2C19 inh 52.4, CYP2C9 inh 74.7 (no result: CD11b adhes inh, Mac1 fbg enh)
O=C(CCNS(=O)(=O)c1cccc2nonc12)NCCc1ccc(Cl)cc1	CYP2C19 inh 74
C=CCNC(=O)c1onc(CSc2ccc(F)cc2)c1C(=O)NCCOC	CYP2C19 inh 98, CD11b adhes inh 60
COC(=O)c1ccc(/C=C/C(=O)c2ccc(OC)cc2)cc1	CYP2C19 inh 53, CYP2C9 inh 91 (no result: CD11b adhes inh, Mac1 fbg enh)
CC(C)NC(=O)CCS(=O)(=O)c1ccc(Br)s1	none
O=C(CCC(=O)N(Cc1ccco1)C(C(=O)NC1CCCC1)c1ccncc1)Nc1cccnc1 (stereo not drawn)	CYP2C19 inh 75, CYP2C9 inh 61
CCN(CC)S(=O)(=O)c1cccc(NC(=O)C(=O)c2c(-c3ccccc3)cc3ccccn23)c1	CYP2C19 inh 57, CYP2C9 inh 65
COc1ccccc1CNS(=O)(=O)c1ccc2[nH]cc(C(=O)O)c(=O)c2c1	none (no result: CD11b adhes inh, Mac1 fbg enh)
O=C(CCc1ccccc1)Nc1ccc(F)cc1F	CYP2C19 inh 59.9
Cn1c(C(=O)N2CCOCC2)cnc1Sc1ncc(C(F)(F)F)cc1Cl	none
CC1=C(C(=O)Nc2ccccc2F)C(c2ccsc2)C2=C(CC(c3ccccc3)CC2=O)N1 (stereo not drawn)	CYP2C19 inh 79
N#Cc1cn(Cc2ccccc2)c2ccccc12	CYP2C19 inh 91, CYP2C9 inh 84
Cc1ccc(C)n1-n1c(C)nc2scc(-c3ccccc3)c2c1=O	CYP2C19 inh 72, CYP2C9 inh 74
